This is an account of results in PubChem BioAssay (Tox21).

Values joined by “and” are separate entries in the source; they are usually repeats but may differ in a detail not shown here. Equal values may be shown once. Results filed as inconclusive are left out. A call without a number means that no potency is given here. More than one record can exist for a structure, and the calls need not agree. Active and inactive are the calls of the source. Calls come from the whole dose curve. Residues, ends and D or L forms follow the SMILES beside them.
Potency is the fitted concentration of half-maximal effect.

The test is described as follows: qHTS assay to identify small molecule antagonists of the sonic hedgehog signaling (Shh) pathway (AID 1259369). Note: nearly all actives have a fitted effect of over 45% in size. The conditions noted are these: NIH/3T3 Gli1-Luc reporter, Shh antagonist, luminescence 24 h; series mostly up to 92.4 µM. From the text:
U.S. Tox21 Program National Center for Advancing Translational Sciences [NCATS] NIH Chemical Genomics Center [NCGC] U.S. Environmental Protection Agency [EPA] National Institutes of Environmental Health Sciences [NIEHS] National Toxicology Program [NTP] U.S. Food and Drug Administration [FDA] Tox21 Assay Overview: The sonic hedgehog (Shh) pathway is essential for normal embryonic development. Dysregulation of the Shh pathway can cause severe developmental defects in organs. Therefore chemicals that interfere with the pathway are potential developmental toxicants. A cell line designated 3T3Gli1-Luc (DMB/OARSA/CFSAN/FDA, Laurel, MD), a NIH/3T3 derived clone containing stably integrated Gli1-Luc reporter is used to detect chemical interference of the Shh pathway, by changes in the expression of the firefly Luc gene under the control of the Gli1 transcriptional response element. This cell line was used to screen Tox21 libraries for identifying and prioritizing the potential developmental toxicants that interfere Shh pathway. Conditioned medium-stimulated mode was used to screen for chemicals inhibiting Shh signaling.
Tox21 Assay Protocol Summary: 3T3 Gli1-Luc cells were dispensed at 2,000 per well in 5uL of culture medium into white solid bottom 1536-well plates (Greiner Bio-One, Monroe, NC) using a Multidrop Combi (Thermo Scientific, Waltham, MA) dispenser. The assay plates were incubated at 37 C and 5% CO2 for 4hr, and then 23nL of compounds dissolved in DMSO and positive control were transferred using a Pintool station (Wako, San Diego, CA). The compound transfer was followed by the addition of 1ul conditioned medium or assay buffer using two separate tips of Flying Reagent Dispenser (FRD, Aurora Discovery, San Diego, CA). The assay plates were incubated at 37C and 5% CO2 for 24hr. For luciferase read, 4uL of Amplite Luciferase reporter gene assay reagent (AAT Bioquest, Inc. Sunnyvale, CA) was added to each well of the assay plates using FRD and incubated at room temperature for 30min. The luminescence signal was measured using a ViewLux plate reader (Perkin Elmer, Shelton, CT).
A general note: qHTS replaces the single test concentration by a dilution series.
For `OCCc1ccccc1`, the Potency entry is “inactive”. On to `CCCCCCCCCCCCCCCC(=O)O`, for which the Potency entry is “inactive”.

Take `CC(O)CO` (stereo not given): the Potency result is “inactive”.

As to `O=C(O)c1cc(N=Nc2ccc(S(=O)(=O)Nc3ccccn3)cc2)ccc1O`, the Potency entry is “inactive”. The result for `CC(=O)NS(=O)(=O)c1ccc(N)cc1` reads “inactive”. As for `Cn1c(=O)c2[nH]cnc2n(C)c1=O`, the Potency entry was “inactive”. On to `O=C(O)c1cccc([N+](=O)[O-])c1`, for which the Potency result is “inactive”. `NC(N)=O`: the Potency was 7.28 µM (active) and inactive and 68.6 µM (active). Regarding `COc1c2occc2cc2ccc(=O)oc12`, the Potency is 24.3 µM (active) and inactive. The result for `O=c1ccc2ccccc2o1` reads “inactive”; that for `NC(=O)NC1NC(=O)NC1=O` (stereo not given), “inactive”.

In the case of `COC(=O)[C@H](Cc1ccccc1)NC(=O)[C@@H](N)CC(=O)O` (H-Asp-Phe-OMe), the Potency result is “inactive”. As for `CCC1(c2ccccc2)C(=O)NCNC1=O`, the Potency entry is “inactive”.

On to `CCCNC(=O)NS(=O)(=O)c1ccc(Cl)cc1`, for which the Potency result is “inactive”. For the compound `CCCCC(CC)COC(=O)/C=C/c1ccc(OC)cc1` (stereo not given), the Potency result is “inactive”. For the compound `CC(C)[C@@H]1CC[C@@H](C)C[C@H]1O`, the Potency entry was “inactive and 31.6 µM (active)”.

`NC(=O)c1cnccn1`: the Potency entry was “inactive”. In the case of `CCCC(O)C(CC)CO` (stereo not given), the Potency entry was “inactive”. As to `Nc1ccc(O)c(C(=O)O)c1`, the Potency result is “inactive”. For the compound `O=C(O)c1cccnc1`, the Potency entry is “inactive”.

Regarding `Nc1ccn([C@H]2CC[C@@H](CO)O2)c(=O)n1`, the Potency result is “inactive”. Regarding `Cc1cc(=O)[nH]c(=S)[nH]1`, the Potency result is “inactive”.

In the case of `Cn1cc[nH]c1=S`, the Potency entry was “inactive”. The same measure for `CCOc1ccc(NC(=O)CC(C)O)cc1` (stereo not given): “inactive”; for `O=C(O)CCCCCCCC(=O)O`: “inactive”; for `CCCN(CCC)S(=O)(=O)c1ccc(C(=O)O)cc1`: “inactive”. Regarding `COc1ccc2[nH]cc(CCNC(C)=O)c2c1`, the Potency result was “inactive”. As for `O=S(=O)(O)c1ccc2cc(O)ccc2c1`, the Potency result was “inactive”.

With `Cc1ccc(S(=O)(=O)NC(=O)NN2CCCCCC2)cc1`, the Potency entry is “inactive”. With `Oc1ccc(/C=C/c2cc(O)cc(O)c2)cc1`, the Potency is 9.78 µM (active) and 17.2 µM (active). The result for `NC(=O)c1ccccc1O` reads “inactive”. The same measure for `Nc1ccc(S(=O)(=O)Nc2nccs2)cc1`: “inactive”; for `O=C1NC(=O)c2ccccc21`: “inactive”. With `CCCC(CCC)C(=O)O`, the Potency entry is “inactive”.

Regarding `CCCCOC(=O)CC(CC(=O)OCCCC)(OC(C)=O)C(=O)OCCCC`, the Potency entry was “inactive”. For the compound `O=C(O)CCCCC(=O)O`, the Potency result is “inactive”. Take `CC(=O)OCC(COC(C)=O)OC(C)=O`: the Potency entry is “inactive”. For the compound `O=C(c1ccccc1)c1ccccc1`, the Potency entry is “inactive”. Turning to `CC(O)C(=O)O` (stereo not given), the Potency result was “inactive”. Turning to `Cc1ccc(C)c(OCCCC(C)(C)C(=O)O)c1`, the Potency result was “inactive”.
